Experimental data taken from paper PMC7862700, “An all-to-all approach to the identification of sequence-specific readers for epigenetic DNA modifications on cytosine”.

Tests used:
Test in all cases: DAPPL (digital affinity profiling via proximity ligation, sequencing); 10 mM Tris-HCl pH 7.5, 50 mM NaCl, 1 mM DTT, 4% glycerol, room temperature, 30 min; GST-TFs on glutathione beads, 16-mer random dsDNA library, 0.1% formaldehyde crosslink after washing; high values mean tight binding
[1] = target: T1, FEV (Homo sapiens, UniProt Q99581 1-238); conditions: protein: recombinant; tags: N-terminal GST; dsDNA, one strand shown
T1 sequence: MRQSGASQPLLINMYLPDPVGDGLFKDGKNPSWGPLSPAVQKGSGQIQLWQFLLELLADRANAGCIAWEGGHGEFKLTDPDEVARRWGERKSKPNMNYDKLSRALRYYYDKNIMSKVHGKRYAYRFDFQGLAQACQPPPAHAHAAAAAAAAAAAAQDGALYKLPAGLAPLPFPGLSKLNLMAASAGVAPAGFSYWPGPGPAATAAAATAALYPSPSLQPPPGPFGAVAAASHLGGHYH
In short: (§1)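 Binding signal is each hexamer's read frequency for a factor divided by its frequency in the tag-only sample. The factors were GST-fused human transcription factors from yeast, captured on glutathione beads, DNA-barcoded and pooled with that sample. Pools were incubated with 200 nmole of a random double-stranded 16-mer DNA library in Tris/NaCl/DTT/glycerol buffer at room temperature for 30 min, then washed, crosslinked with 0.1% formaldehyde, proximity-ligated with BsaI/T4 ligase (1 h, 37 °C), PCR-amplified and sequenced on an Illumina NextSeq500.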

[2] = target: ETV5 (Homo sapiens, UniProt P41161 1-510); conditions: protein: recombinant; tags: N-terminal GST; dsDNA, one strand shown
In short: as §1

[3] = target: HSF1 (Homo sapiens, UniProt Q00613 1-529); conditions: protein: recombinant; tags: N-terminal GST; chain copies: 3; dsDNA, one strand shown
In short: as §1

[4] = target: T2, SPIC (Homo sapiens, UniProt Q8N5J4 1-248); conditions: protein: recombinant; tags: N-terminal GST; dsDNA, one strand shown
T2 sequence: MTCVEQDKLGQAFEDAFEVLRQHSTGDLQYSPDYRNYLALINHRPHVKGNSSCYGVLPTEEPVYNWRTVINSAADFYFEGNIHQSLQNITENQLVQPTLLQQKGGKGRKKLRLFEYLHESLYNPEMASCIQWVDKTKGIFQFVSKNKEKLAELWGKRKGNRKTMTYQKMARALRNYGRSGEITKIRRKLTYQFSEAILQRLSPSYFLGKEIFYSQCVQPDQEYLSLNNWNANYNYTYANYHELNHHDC
In short: as §1

[5] = target: ELF4 (Homo sapiens, UniProt Q99607 1-663); conditions: protein: recombinant; tags: N-terminal GST; dsDNA, one strand shown
In short: as §1

[6] = target: T3, ELK4 (Homo sapiens, UniProt P28324-2 1-405); conditions: protein: recombinant; tags: N-terminal GST; dsDNA, one strand shown
T3 sequence: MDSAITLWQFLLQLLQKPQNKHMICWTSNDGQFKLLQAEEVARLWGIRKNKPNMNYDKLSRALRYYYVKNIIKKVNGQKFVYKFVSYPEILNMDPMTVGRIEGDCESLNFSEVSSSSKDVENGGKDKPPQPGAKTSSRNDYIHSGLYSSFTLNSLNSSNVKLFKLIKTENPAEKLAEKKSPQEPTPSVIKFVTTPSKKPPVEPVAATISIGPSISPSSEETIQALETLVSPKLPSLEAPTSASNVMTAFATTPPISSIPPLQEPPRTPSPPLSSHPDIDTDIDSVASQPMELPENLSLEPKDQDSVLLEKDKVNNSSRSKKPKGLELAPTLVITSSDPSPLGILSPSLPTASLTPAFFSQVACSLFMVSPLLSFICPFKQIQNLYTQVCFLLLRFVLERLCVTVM
In short: as §1

[7] = target: T4, ETV2 (Homo sapiens, UniProt O00321 1-342); conditions: protein: recombinant; tags: N-terminal GST; dsDNA, one strand shown
T4 sequence: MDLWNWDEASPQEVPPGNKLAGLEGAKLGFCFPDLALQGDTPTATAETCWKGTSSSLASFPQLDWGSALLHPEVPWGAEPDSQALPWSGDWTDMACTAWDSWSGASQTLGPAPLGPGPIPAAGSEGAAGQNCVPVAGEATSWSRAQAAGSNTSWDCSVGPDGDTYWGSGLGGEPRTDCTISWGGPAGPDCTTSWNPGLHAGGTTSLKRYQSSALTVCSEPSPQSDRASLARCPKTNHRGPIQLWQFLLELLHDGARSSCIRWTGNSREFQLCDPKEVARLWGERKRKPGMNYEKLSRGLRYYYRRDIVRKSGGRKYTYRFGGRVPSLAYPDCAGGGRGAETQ
In short: as §1

[8] = target: T5, ELF3 (Homo sapiens, UniProt P78545 1-371); conditions: protein: recombinant; tags: N-terminal GST; dsDNA, one strand shown
T5 sequence: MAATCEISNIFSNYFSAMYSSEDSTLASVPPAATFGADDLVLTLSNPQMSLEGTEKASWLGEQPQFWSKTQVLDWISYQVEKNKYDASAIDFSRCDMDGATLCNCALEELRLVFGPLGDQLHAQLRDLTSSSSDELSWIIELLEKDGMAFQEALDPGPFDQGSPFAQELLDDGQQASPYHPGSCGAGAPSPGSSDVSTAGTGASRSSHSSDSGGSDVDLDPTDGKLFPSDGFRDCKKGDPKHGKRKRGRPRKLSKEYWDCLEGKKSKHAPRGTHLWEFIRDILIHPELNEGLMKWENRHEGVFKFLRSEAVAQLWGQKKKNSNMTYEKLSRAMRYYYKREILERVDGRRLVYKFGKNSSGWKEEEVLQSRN
In short: as §1

[9] = target: CRX (Homo sapiens, UniProt O43186 1-299); conditions: protein: recombinant; tags: N-terminal GST; dsDNA, one strand shown
In short: as §1

[10] = target: ETV1 (Homo sapiens, UniProt P50549 1-477); conditions: protein: recombinant; tags: N-terminal GST; dsDNA, one strand shown
In short: as §1

[11] = target: T6, ERF (Homo sapiens, UniProt P50548 1-548); conditions: protein: recombinant; tags: N-terminal GST; dsDNA, one strand shown
T6 sequence: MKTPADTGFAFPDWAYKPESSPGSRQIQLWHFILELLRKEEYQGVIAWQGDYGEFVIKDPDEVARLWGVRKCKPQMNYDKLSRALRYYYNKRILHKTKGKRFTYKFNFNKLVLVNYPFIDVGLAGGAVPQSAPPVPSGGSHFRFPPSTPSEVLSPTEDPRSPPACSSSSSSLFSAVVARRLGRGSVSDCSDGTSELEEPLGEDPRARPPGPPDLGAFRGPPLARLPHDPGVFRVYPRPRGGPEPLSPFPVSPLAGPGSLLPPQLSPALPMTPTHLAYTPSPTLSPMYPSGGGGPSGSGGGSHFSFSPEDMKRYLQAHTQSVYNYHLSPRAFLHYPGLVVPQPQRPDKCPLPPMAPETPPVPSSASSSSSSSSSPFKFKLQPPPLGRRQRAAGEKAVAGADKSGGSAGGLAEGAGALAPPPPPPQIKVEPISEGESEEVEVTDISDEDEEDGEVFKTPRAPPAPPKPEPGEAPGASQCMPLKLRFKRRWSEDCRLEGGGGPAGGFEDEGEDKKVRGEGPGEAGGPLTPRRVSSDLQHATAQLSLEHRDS
In short: as §1

[12] = target: T7, ETV3L (Homo sapiens, UniProt Q6ZN32 1-361); conditions: protein: recombinant; tags: N-terminal GST; dsDNA, one strand shown
T7 sequence: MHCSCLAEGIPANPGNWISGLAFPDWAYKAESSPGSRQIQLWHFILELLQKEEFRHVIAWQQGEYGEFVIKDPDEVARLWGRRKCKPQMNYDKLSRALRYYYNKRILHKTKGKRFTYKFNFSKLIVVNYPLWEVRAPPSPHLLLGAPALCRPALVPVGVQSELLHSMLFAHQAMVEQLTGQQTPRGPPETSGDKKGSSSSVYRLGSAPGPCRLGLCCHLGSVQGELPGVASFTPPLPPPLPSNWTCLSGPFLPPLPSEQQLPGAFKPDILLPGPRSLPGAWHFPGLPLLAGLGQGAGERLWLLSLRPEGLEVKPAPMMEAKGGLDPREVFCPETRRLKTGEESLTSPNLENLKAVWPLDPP
In short: as §1

[13] = target: T8, ETS2 (Homo sapiens, UniProt P15036 1-469); conditions: protein: recombinant; tags: N-terminal GST; dsDNA, one strand shown
T8 sequence: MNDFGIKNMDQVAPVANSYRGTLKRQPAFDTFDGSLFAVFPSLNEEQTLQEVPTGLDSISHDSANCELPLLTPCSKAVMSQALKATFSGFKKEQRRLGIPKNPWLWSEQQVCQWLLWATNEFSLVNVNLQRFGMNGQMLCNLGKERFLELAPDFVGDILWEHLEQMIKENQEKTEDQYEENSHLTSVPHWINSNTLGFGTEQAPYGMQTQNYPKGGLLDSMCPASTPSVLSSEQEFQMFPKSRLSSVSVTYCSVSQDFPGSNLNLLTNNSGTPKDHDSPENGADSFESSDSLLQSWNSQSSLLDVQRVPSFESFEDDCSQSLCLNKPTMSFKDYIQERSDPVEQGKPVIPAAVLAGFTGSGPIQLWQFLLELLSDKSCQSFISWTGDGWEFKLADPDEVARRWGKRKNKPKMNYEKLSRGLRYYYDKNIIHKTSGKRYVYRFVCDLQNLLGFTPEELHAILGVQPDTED
In short: as §1

[14] = target: T9, SPDEF (Homo sapiens, UniProt O95238 1-335); conditions: protein: recombinant; tags: N-terminal GST; dsDNA, one strand shown
T9 sequence: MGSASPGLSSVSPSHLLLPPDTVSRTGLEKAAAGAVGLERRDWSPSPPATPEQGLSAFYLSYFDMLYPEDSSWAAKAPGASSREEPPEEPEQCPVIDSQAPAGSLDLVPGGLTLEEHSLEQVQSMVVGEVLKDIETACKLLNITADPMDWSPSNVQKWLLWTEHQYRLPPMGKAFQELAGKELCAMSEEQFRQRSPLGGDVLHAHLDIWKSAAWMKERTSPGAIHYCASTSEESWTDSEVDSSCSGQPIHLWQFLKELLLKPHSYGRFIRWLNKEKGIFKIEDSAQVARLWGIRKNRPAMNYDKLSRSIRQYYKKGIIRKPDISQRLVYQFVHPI
In short: as §1

[15] = target: T10, ETV7 (Homo sapiens, UniProt Q9Y603 1-341); conditions: protein: recombinant; tags: N-terminal GST; dsDNA, one strand shown
T10 sequence: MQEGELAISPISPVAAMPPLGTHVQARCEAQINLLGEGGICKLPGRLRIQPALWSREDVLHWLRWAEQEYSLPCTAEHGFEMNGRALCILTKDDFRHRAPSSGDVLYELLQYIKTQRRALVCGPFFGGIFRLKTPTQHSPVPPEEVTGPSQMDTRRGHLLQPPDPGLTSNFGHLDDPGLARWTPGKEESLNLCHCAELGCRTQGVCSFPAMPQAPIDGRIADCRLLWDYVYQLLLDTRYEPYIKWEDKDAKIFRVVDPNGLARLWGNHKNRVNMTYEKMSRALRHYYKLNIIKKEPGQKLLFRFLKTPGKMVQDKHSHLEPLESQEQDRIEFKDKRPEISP
In short: as §1

[16] = target: T11, ELF5 (Homo sapiens, UniProt Q9UKW6-2 1-255); conditions: protein: recombinant; tags: N-terminal GST; dsDNA, one strand shown
T11 sequence: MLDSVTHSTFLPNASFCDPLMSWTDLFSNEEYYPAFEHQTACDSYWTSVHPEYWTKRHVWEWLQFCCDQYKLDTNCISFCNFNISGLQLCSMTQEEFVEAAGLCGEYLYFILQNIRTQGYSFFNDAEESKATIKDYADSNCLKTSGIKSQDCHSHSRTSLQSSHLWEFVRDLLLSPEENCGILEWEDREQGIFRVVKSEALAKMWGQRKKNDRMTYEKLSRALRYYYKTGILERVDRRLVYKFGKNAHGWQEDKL
In short: as §1

[17] = target: T12, ETV3 (Homo sapiens, UniProt P41162-2 1-143); conditions: protein: recombinant; tags: N-terminal GST; dsDNA, one strand shown
T12 sequence: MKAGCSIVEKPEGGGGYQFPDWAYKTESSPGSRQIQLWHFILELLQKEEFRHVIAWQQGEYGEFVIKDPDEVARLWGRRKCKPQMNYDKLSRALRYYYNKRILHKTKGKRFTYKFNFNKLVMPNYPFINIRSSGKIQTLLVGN
In short: as §1

[18] = target: ETV6 (Homo sapiens, UniProt P41212 1-452); conditions: protein: recombinant; tags: N-terminal GST; dsDNA, one strand shown
In short: as §1

Sequence of CRX (O43186 whole entry): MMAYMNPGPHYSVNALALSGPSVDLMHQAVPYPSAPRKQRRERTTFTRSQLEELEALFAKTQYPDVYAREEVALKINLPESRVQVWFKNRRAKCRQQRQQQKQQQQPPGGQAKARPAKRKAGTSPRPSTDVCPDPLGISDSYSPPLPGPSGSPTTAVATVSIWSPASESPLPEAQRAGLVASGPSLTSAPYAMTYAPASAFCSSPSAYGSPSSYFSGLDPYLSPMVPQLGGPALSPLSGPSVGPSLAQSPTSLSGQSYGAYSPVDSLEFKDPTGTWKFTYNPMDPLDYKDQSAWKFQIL
Sequence of ETV1 (P50549 whole entry): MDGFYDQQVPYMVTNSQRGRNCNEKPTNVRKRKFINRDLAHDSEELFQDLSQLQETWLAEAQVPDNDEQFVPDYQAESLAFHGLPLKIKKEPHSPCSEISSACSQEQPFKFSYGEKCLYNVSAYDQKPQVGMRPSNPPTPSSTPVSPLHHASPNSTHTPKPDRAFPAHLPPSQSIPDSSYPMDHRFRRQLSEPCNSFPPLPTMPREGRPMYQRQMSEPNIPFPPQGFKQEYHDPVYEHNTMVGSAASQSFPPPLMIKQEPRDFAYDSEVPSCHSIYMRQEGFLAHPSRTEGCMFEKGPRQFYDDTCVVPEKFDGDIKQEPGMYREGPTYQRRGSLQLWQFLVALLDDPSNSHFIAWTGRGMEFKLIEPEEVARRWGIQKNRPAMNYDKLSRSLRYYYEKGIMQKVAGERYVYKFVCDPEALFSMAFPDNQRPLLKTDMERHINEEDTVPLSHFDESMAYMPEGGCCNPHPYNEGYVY
Sequence of ELF4 (Q99607 whole entry): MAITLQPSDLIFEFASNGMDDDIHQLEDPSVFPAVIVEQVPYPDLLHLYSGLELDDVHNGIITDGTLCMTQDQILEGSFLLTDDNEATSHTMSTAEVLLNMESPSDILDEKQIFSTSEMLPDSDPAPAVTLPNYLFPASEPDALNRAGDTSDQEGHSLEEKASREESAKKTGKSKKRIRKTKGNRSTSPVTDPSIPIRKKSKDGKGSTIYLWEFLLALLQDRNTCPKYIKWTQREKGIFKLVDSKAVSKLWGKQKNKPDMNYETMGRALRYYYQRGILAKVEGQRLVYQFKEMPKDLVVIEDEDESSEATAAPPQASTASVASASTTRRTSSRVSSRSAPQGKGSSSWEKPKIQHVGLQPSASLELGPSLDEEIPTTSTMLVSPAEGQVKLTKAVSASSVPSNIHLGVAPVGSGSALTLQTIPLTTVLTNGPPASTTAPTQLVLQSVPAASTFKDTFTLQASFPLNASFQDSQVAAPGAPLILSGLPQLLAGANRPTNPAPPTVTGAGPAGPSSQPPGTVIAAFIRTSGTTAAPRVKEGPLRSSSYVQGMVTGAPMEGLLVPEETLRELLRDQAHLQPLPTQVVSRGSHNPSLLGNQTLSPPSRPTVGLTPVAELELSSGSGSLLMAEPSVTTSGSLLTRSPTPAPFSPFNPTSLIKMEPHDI
Sequence of ETV5 (P41161 whole entry): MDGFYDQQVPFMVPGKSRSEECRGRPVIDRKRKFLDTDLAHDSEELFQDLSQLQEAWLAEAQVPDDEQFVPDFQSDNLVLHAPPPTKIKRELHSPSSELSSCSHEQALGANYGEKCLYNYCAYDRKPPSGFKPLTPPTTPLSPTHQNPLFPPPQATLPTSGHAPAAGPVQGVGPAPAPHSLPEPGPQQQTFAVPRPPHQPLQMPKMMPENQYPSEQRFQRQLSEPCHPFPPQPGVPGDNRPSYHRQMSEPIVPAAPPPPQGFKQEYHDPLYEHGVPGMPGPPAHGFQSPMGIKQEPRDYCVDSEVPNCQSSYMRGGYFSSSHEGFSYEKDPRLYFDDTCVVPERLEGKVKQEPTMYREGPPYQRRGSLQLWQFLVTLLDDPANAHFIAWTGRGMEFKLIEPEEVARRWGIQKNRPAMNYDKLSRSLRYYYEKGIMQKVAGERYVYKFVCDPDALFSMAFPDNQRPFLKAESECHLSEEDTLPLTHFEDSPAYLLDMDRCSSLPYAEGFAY
Sequence of ETV6 (P41212 whole entry): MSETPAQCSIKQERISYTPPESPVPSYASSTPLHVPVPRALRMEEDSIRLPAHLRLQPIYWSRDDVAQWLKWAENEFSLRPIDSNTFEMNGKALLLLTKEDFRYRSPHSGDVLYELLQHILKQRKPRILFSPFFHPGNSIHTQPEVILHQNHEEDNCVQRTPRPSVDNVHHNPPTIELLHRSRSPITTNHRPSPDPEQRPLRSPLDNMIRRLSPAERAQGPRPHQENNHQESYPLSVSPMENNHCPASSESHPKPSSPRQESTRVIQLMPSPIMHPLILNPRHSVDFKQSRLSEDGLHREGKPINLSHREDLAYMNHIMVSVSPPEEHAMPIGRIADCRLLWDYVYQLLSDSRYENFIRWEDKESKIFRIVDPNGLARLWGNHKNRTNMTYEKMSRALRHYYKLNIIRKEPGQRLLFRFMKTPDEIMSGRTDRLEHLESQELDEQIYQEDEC
Sequence of HSF1 (Q00613 whole entry): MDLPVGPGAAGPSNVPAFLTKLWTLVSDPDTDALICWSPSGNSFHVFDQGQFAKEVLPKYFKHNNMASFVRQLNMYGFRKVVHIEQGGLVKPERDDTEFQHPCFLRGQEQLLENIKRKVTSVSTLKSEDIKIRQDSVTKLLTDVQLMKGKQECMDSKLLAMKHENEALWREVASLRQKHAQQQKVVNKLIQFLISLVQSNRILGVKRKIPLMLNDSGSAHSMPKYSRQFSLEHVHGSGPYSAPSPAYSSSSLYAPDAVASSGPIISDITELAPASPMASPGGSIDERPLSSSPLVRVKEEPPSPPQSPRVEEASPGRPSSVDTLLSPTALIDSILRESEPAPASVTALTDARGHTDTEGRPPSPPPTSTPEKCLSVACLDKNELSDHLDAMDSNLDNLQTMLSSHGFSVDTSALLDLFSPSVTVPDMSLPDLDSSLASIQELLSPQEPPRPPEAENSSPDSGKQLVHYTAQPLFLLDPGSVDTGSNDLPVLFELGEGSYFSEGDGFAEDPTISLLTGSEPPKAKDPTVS

Sequence	binding signal [1]	binding signal [2]	binding signal [3]	binding signal [4]	binding signal [5]	binding signal [6]	binding signal [7]	binding signal [8]	binding signal [9]	binding signal [10]	binding signal [11]	binding signal [12]	binding signal [13]	binding signal [14]	binding signal [15]	binding signal [16]	binding signal [17]	binding signal [18]
TTCTAG	1.15 fold enrichment (6-mer frequency, TF over GST control)	1.11 fold enrichment (6-mer frequency, TF over GST control)	7.56 fold enrichment (6-mer frequency, TF over GST control)	1.29 fold enrichment (6-mer frequency, TF over GST control)	1.22 fold enrichment (6-mer frequency, TF over GST control)	1.22 fold enrichment (6-mer frequency, TF over GST control)	1.18 fold enrichment (6-mer frequency, TF over GST control)	1.42 fold enrichment (6-mer frequency, TF over GST control)	2.67 fold enrichment (6-mer frequency, TF over GST control)	1.2 fold enrichment (6-mer frequency, TF over GST control)	1.33 fold enrichment (6-mer frequency, TF over GST control)	1.3 fold enrichment (6-mer frequency, TF over GST control)	1.34 fold enrichment (6-mer frequency, TF over GST control)	1.17 fold enrichment (6-mer frequency, TF over GST control)	1.45 fold enrichment (6-mer frequency, TF over GST control)	1.2 fold enrichment (6-mer frequency, TF over GST control)	1.19 fold enrichment (6-mer frequency, TF over GST control)	1.16 fold enrichment (6-mer frequency, TF over GST control)
GCTTCA	1.27 fold enrichment (6-mer frequency, TF over GST control)	1.24 fold enrichment (6-mer frequency, TF over GST control)	1.23 fold enrichment (6-mer frequency, TF over GST control)	1.3 fold enrichment (6-mer frequency, TF over GST control)	1.29 fold enrichment (6-mer frequency, TF over GST control)	1.36 fold enrichment (6-mer frequency, TF over GST control)	1.29 fold enrichment (6-mer frequency, TF over GST control)	1.31 fold enrichment (6-mer frequency, TF over GST control)	1.1 fold enrichment (6-mer frequency, TF over GST control)	1.23 fold enrichment (6-mer frequency, TF over GST control)	1.33 fold enrichment (6-mer frequency, TF over GST control)	1.35 fold enrichment (6-mer frequency, TF over GST control)	1.27 fold enrichment (6-mer frequency, TF over GST control)	1.31 fold enrichment (6-mer frequency, TF over GST control)	1.34 fold enrichment (6-mer frequency, TF over GST control)	1.28 fold enrichment (6-mer frequency, TF over GST control)	1.24 fold enrichment (6-mer frequency, TF over GST control)	1.33 fold enrichment (6-mer frequency, TF over GST control)
